# Screens from PubChem BioAssay.
# Compounds with a hit are over-represented: about 3.5% of the library has one in this group of screens.
# Bead autofluor: compound fluorescence in toxin protease inhibitor counterscreen | compound autofluorescence counterscreen, microsphere flow cytometry; active compounds read high | fluorescence intensity (concentration not given with the values) | hit rate 3.1% among 360,000; in the data active = fluorescence intensity above about 16000; inconclusive = no clear call, values can overlap the other calls
# BJeLR viability: MLPCN primary cell-based screen for lethality selective to Ras in HRASV12 cells; inhibition, % (no concentration beside the values); AID 1554, 2009; BJeLR (HRASV12) viability, CellTiter-Glo ATP luminescence, 48 h; hit rate 0.17% among 300,000; in the data active = inhibition above about 50%; inconclusive = no clear call, values can overlap the other calls
# BoNT F protease: BoNT/F light chain protease inhibitors, primary screen, biochemical, flow cytometry, MLPCN library; Botulinum neurotoxin type F light chain protease (Clostridium botulinum); Multiplex microsphere protease cleavage assay; inhibition, % at 10 µM; hit rate 0.22% among 360,000; AID 588497, 2011; in the data active = inhibition above about 35%, passing the limit was not always enough; inconclusive = no clear call, values can overlap the other calls; note: plate controls were buffer without enzyme for full effect and enzyme alone for no effect
# Anthrax LF inh2: Bacillus anthracis LF protease inhibitors, primary screen, biochemical, multiplex microsphere, MLPCN library | AID 588501, 2011 | Lethal factor (Bacillus anthracis), P15917 | multiplex microsphere protease cleavage assay | inhibition, % at 10 µM | hit rate 0.12% among 360,000; note: plate controls were buffer without enzyme for full effect and enzyme alone for no effect
# Target sequence (P15917 whole entry, looked up): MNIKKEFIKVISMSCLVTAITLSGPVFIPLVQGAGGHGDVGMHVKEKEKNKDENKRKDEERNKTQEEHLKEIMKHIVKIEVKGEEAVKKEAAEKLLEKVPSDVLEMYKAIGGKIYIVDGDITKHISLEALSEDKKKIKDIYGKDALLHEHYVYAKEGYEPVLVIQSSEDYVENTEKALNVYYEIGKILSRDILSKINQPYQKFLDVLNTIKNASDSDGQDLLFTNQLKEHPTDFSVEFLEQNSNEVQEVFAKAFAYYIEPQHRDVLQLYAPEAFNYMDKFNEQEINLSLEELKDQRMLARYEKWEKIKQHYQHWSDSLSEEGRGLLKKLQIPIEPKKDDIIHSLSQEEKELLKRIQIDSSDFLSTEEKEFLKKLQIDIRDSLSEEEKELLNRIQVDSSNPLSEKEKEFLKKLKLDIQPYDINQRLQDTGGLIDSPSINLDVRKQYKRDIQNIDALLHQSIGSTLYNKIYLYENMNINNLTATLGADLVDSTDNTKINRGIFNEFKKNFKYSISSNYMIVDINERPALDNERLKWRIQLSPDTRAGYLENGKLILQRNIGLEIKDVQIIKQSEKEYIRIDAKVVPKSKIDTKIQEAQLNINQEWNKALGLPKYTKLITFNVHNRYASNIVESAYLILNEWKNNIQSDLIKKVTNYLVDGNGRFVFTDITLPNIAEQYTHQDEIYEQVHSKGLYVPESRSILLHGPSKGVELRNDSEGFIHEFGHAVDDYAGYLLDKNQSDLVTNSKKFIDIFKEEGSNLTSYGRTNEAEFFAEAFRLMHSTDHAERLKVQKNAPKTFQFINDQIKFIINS
# BoNT A protease: BoNT/A light chain protease inhibitors, primary screen, biochemical, flow cytometry, MLPCN library | hit rate 0.17% among 360,000 | Botulinum neurotoxin type A light chain protease (Clostridium botulinum A str. ATCC 3502) | inhibition, % at 10 µM | multiplex microsphere protease substrate cleavage; note: plate controls were buffer without enzyme for full effect and enzyme alone for no effect
# Active calls of the source: *; ? = inconclusive; . = no result shown. Cut-off read from the data, not from the text of the source, unless noted: active = inhibition above about 30%; inconclusive = no clear call, values can overlap the other calls; inactive = below that.
SMILES,Bead autofluor,BJeLR viability,BoNT F protease,Anthrax LF inh2,BoNT A protease
COc1ccc(CCNC(=O)Cn2nnc(-c3ccc(N4CCOCC4)cc3)n2)cc1OC,10812,7,9,-5,0
CC(=O)c1cc(-c2ccccc2)n(CC(=O)N2CCC(C)CC2)c1C,17028*,-21,-4,0,?
CCOC(=O)C1C(=O)NC(N2CCCCC2)=NC1c1ccccc1 (stereo unspecified),22677*,1,1,-2,-1
COc1cccc(NS(=O)(=O)c2ccc(C)c(C(=O)N3CCCCC3)c2)c1,5798,6,-5,-2,1
CCOc1ccc(N(Cc2cc3ccc(C)cc3[nH]c2=O)S(C)(=O)=O)cc1,22539*,-7,3,-1,2
CCN(Cc1ccccc1)Cc1c(C)[nH]c2c(C)c(C)ccc2c1=O,20905*,-5,-4,-4,?
Cc1cc(NC(=O)CCCC(=O)N(CC(=O)NCCc2ccccc2)Cc2ccc(F)cc2)no1,20415*,-6,-4,-5,-3
CCNc1c([N+](=O)[O-])ncn1C,2790,1,-5,-1,0
O=C(Nc1cccnc1)C1CCN(S(=O)(=O)c2ccc(Cl)cc2)CC1,5499,9,4,1,1
Cc1ccc2cccc(OC(=O)N3CCCC3)c2n1,22325*,0,-10,2,-9
CCCNC(=O)Cn1nc(-c2ccccc2OC)ccc1=O,3532,.,-3,-3,0
O=C(Nc1ccccc1C(=O)N1CCOCC1)C1CCCO1 (stereo unspecified),19285*,-9,6,-4,5
CCCCCC1CC(CC(=O)O)C(=O)O1 (stereo unspecified),3926,-1,-4,-3,-1
COc1cccc(-c2nnn(CC(C)=O)n2)c1,3521,2,-12,2,0
O=C(NC12CCC(O)C(SC1)/C2=N/O)c1ccccc1 (stereo unspecified),19906*,6,7,-11,4
Cc1ccc(/C=c2\sc3nc(-c4cccs4)nn3c2=O)o1,20038*,-2,3,-4,1
Cc1ccc(S(=O)(=O)N2CCC(C(=O)NCCCN3CCCCCC3)CC2)cc1,24422*,0,-10,-2,2
CC(C)Cc1nnc(NS(=O)(=O)Cc2ccccc2)s1,21019*,8,8,2,7
O=C1NC[C@H](CCCCN2C[C@H](Cc3ccc(O)cc3)N(Cc3ccccc3)C(=O)C2=O)N(CC2CCCCC2)C1=O,4577,.,-10,-16,-1
CCOC(=O)CC(=O)CSc1ccc2nnc(-c3cccc(F)c3)n2n1,16650*,-5,-4,2,?
CCN(C(=O)CSc1nnc(C)n1-c1ccccc1)C1CCS(=O)(=O)C1 (stereo unspecified),3319,-3,3,3,0
CC(C)C1C(c2ccccc2)N(C)C(c2ccccc2)CC1(O)c1ccccc1 (stereo unspecified),21931*,5,1,0,2
O=C(Cn1cnc2c(cnn2-c2ccccc2Cl)c1=O)N1CCc2ccccc21,21755*,-8,6,-1,3
COc1ccc(-c2ccnc3nc(N4CCN(c5ccccc5)CC4)nn23)cc1,22429*,-4,-2,-11,?
CC(C)C(NC(=O)OCc1ccccc1)C(=O)OCC(=O)N1CCCCC1 (stereo unspecified),2393,0,3,0,0
SMILES,Bead autofluor,BJeLR viability,BoNT F protease,Anthrax LF inh2,BoNT A protease
Cc1ccccc1SCC(=O)NC1CCOC1=O (stereo unspecified),22927*,0,2,-2,1
Fc1ccc(-c2cc(C(F)(F)F)nc(NCC3CCCO3)n2)cc1 (stereo unspecified),5448,9,-1,2,1
O=C(Nc1cccn2ncnc12)C(Cl)Cl,4004,-5,?,-1,-1
O=S(=O)(/C=C/C=C/S(=O)(=O)c1ccccc1)c1ccccc1,3065,.,-7,5,0
C=CCOc1ccccc1CN(C(=O)CCl)c1ccc2c(c1)OCO2,6350,125*,1,-1,0
CC1(C(=O)O)CCC(C(=O)NC2CCCCCC2)C1(C)C (stereo unspecified),21823*,0,3,1,5
O=S(=O)(Nc1cccnc1Cl)c1ccc2c(c1)OCCO2,16615*,2,-3,-2,?
CN(C)CCNc1nc2sc3c(c2c(=O)n1-c1ccc(F)cc1)CCCCC3,4547,9,-30,-8,2
CC(C)Oc1cc(F)ccc1-c1cc(C(=O)NCc2ccccn2)[nH]n1,3069,.,-6,-4,0
O=C1NC(c2ccccc2)=C(c2nc3ccccc3s2)C(c2ccc(O)cc2)N1 (stereo unspecified),21586*,10,2,-5,2
COc1ccc(C2N(C(=O)N(C)C)CCN2S(=O)(=O)c2ccc(OC)cc2)cc1 (stereo unspecified),4721,0,-5,0,1
O=C(NC1CCCCC1)c1cccc2c1C(=O)c1ccc(N3CCCC3)cc1S2(=O)=O,4029,.,5,-2,2
COCCOC(=O)C1=C(C)NC(=O)NC1c1ccco1 (stereo unspecified),5876,10,-13,3,0
Cc1ccccc1-c1n[nH]nc1C1=CC(=O)C[C@H](c2ccc(F)cc2)C1,3536,.,-8,-1,0
C=CCN(c1ccccc1OC)S(=O)(=O)c1cccc(C(=O)NCC(c2ccc(OC)cc2)N2CCCC2)c1 (stereo unspecified),23106*,.,-1,-9,-4
COc1ccc(N(C(=O)c2ccco2)C(C(=O)NC2CCCCC2)c2cccs2)cc1OC (stereo unspecified),2839,-5,1,0,-1
COc1ccc(NC(=O)CN(C2CCCCC2)S(C)(=O)=O)cc1Cl,21935*,-5,-5,-2,-3
CCCCN1C(=O)C(NC(=O)c2cccnc2)(C(F)(F)F)C2=C1CC(C)(C)CC2=O (stereo unspecified),23010*,7,3,-2,2
O=C(N/N=C/c1ccco1)/C(=C/c1cccc([N+](=O)[O-])c1)NC(=O)c1ccccc1,22258*,-13,2,-1,0
O=C(NC(=S)NCCN1CCOCC1)c1cccc(Cl)c1,22268*,8,-2,1,-1
N#CC1=C(N)Oc2cc(N)ccc2C1c1ccc(F)cc1F (stereo unspecified),.,11,.,.,.
O=C(CCSc1ccccc1)Nc1nccs1,16866*,-39,-2,0,?
O=C(CN1C(=O)c2cccnc2C1=O)c1ccccc1,20963*,3,-6,0,-3
O=C(c1ccco1)N1CCN(c2ccc(F)cc2)CC1,2321,-1,-2,0,0
CCSc1nnc(NC(=O)c2ccccc2)s1,2331,-4,2,-1,0
